These results are taken from PubChem BioAssay (EPA / NIEHS).

Structures are written as SMILES. Inconclusive results are not listed. The source made the active and inactive calls. Rule for the calls, unless noted: active = hit-call score of the fitted dose curve at least 0.9, where 1 is the maximum; inactive = score below 0.9.

Assay [1] is described as follows: ATG_Oct_MLP_CIS: Attagene CIS-FACTORIAL HepG2 Assay for human Octamer-Binding Transcription Factor (Oct) (AID 2282993). The note with it: HepG2 Attagene cis-factorial Oct reporter, mRNA; actives raise or lower the signal. The method in brief: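 Using HepG2 cells bearing transfected cis-reporter constructs, mRNA induction was read after 24 h by fluorescent RT-PCR and capillary electrophoresis, with DMSO defining baseline for gain- or loss-of-signal fits.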

For assay [2], the target named is Cellular tumor antigen p53 (Homo sapiens) (UniProt P04637). Put plainly: ATG_p53_CIS: Attagene CIS-FACTORIAL HepG2 Assay for human p53 Transcription Factor (AID 2282994). The note with it: HepG2 p53 cis-element reporter, Attagene mRNA; actives raise or lower the signal. The method in brief:
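HepG2, transient MRTU transfection (cis promoter elements, endogenous TFs); 24 h dosing; RNA isolation, RT-PCR, 6-FAM primer extension, HpaI digest, CE fluorescence; bidirectional fit vs DMSO.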

Assay [3] in a line: BSK_3C_TissueFactor: BioMAP Diversity Plus: 3C Assay for Tissue Factor Biomarker Activity (AID 2282997). The note with it: BioMAP 3C HUVEC, tissue factor biomarker readout; actives raise or lower the signal. The method in brief:
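Human vascular primary cells (umbilical vein endothelium) received test chemical; Tissue Factor was determined by ELISA at 24 h, and both gain and loss of signal versus DMSO were fitted.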

Assay [4] in a line: BSK_3C_uPAR: BioMAP Diversity Plus: 3C Assay for Urokinase-type plasminogen activator receptor (uPAR) Biomarker Activity (AID 2282998). The conditions noted are these: BioMAP 3C HUVEC, uPAR biomarker ELISA; actives raise or lower the signal. In a few lines: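 In this endothelial cell-based assay, human umbilical vein primary cells were treated with chemicals and harvested at 24 h. uPAR was quantified using ELISA, with gains or losses fitted relative to DMSO controls.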
On the technique in general: An ELISA detects its analyte on a solid surface through an enzyme-linked reagent.

Assay [5] is described as follows: BSK_3C_VCAM1: BioMAP Diversity Plus: 3C Assay for Vascular cell adhesion molecule 1 (VCAM1) Biomarker Activity (AID 2282999). The note with it: BioMAP 3C HUVEC, VCAM1 ELISA, cytokine-stimulated; actives raise or lower the signal. In a few lines:
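Endothelial cells from human umbilical vein are treated with test chemical. At 24 h, VCAM-1 is measured by ELISA, and responses in either direction are fitted relative to DMSO.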

Assay [6] can be described thus: BSK_4H_Eotaxin3: BioMAP Diversity Plus: 4H Assay for Eotaxin 3 Biomarker Activity (AID 2283000).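 For outcome: CCL26 protein level quantified by ELISA in parallel with SRB cytotoxicity check.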 The note with it: primary human endothelial cells (HUVEC); actives raise or lower the signal. The method in brief:
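Readout is Eotaxin-3 (CCL26) level by ELISA in primary human umbilical vein endothelial cells harvested 24 h after chemical exposure; activity fitted in both directions against DMSO control.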

Assay [7] deals with human Peroxisome Proliferator-activated Receptor alpha (PPARa), PPARA (gene 5465) (UniProt Q07869). Put plainly: ATG_PPARa_TRANS: Attagene TRANS-FACTORIAL HepG2 Assay for human Peroxisome Proliferator-activated Receptor alpha (PPARa) (AID 2283001; active = hit-call score of the fitted dose curve at least 0.9, where 1 is the maximum). The method in brief:
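Reporter transcripts from GAL4-UAS units in transfected HepG2 were quantified 24 h after dosing. Detection used reverse transcription, PCR, fluorescent primer extension and capillary electrophoresis, with DMSO as baseline.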

Read-out in assay [8]: Intercellular Adhesion Molecule 1 (ICAM1), ICAM1 (gene 3383)
The experiment in a line: BSK_3C_ICAM1: BioMAP Diversity Plus: 3C Assay for Intercellular Adhesion Molecule 1 (ICAM1) Biomarker Activity (AID 2283003). The note with it: primary human endothelial cells (HUVEC); actives raise or lower the signal. The method in brief: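 Human vascular endothelial primary cells, 3C conditions, 24 h treatment. ICAM-1 by ELISA.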

The target in assay [9] is human Retinoic Acid Receptor beta (RARb), RARB (gene 5915) (UniProt P10826). The experiment in a line: ATG_RARb_TRANS: Attagene TRANS-FACTORIAL HepG2 Assay for human Retinoic Acid Receptor beta (AID 2283004; active = hit-call score of the fitted dose curve at least 0.9, where 1 is the maximum). In a few lines:
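Readout is reporter mRNA induction: RNA reverse-transcribed, PCR-amplified, FAM-labelled, HpaI-cut and resolved by capillary electrophoresis. Transiently transfected HepG2 cells carrying exogenous NR–Gal4 chimeras were dosed for 24 h; activity fitted upward relative to DMSO.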

Assay [10] has as its target Retinoic acid receptor alpha (Homo sapiens) (UniProt P10276). The experiment in a line: ATG_RARa_TRANS: Attagene TRANS-FACTORIAL HepG2 Assay for human Retinoic Acid Receptor alpha (RARa) (AID 2283005; active = hit-call score of the fitted dose curve at least 0.9, where 1 is the maximum). The method in brief:
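Reporter transcripts, measured by RT-PCR with fluorescent labeling and capillary electrophoresis after 24 h dosing, reflect activity of an exogenous human RARa–GAL4 fusion in transiently transfected HepG2. Fitted for increase relative to DMSO.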

The nature of assay [11]: BSK_3C_Proliferation: Cell Proliferation Assessment in the BioMAP Diversity Plus: 3C Assay (AID 2283006).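 For AC50: potency may reflect either rise or fall in cell number versus DMSO.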 The conditions noted are these: primary human endothelial cells (HUVEC). In a few lines:
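Proliferation of human vascular endothelial primary cells after 48 h dosing, quantified as SRB-stained protein at 560 nm relative to DMSO.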

The target of assay [12] is Peroxisome proliferator-activated receptor gamma (Homo sapiens) (UniProt P37231). Put plainly: ATG_PPARg_TRANS: Attagene TRANS-FACTORIAL HepG2 Assay for human Peroxisome Proliferator-activated Receptor-gamma (PPARg) (AID 2283007; active = hit-call score of the fitted dose curve at least 0.9, where 1 is the maximum). The method in brief: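 Chimeric NR-Gal4 transactivation is measured in transiently transfected HepG2 cells by reporter mRNA induction at 24 h. Detection uses RT-PCR with fluorescent labelling and capillary electrophoresis; DMSO defines baseline.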

Assay [13] has as its target Nuclear receptor subfamily 1 group I member 2 (Homo sapiens) (UniProt O75469). Put plainly: ATG_PXR_TRANS: Attagene TRANS-FACTORIAL HepG2 Assay for human Pregnane X Receptor (PXR) (AID 2283008; active = hit-call score of the fitted dose curve at least 0.9, where 1 is the maximum). In a few lines: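 Read-out is fluorescence of labelled reporter cDNA fragments separated by capillary electrophoresis after RT-PCR and HpaI digestion. Source: HepG2 cells carrying PXR-GAL4/UAS reporter constructs, treated 24 h; activity fitted upward relative to DMSO.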

Assay [14] deals with human Retinoic Acid Receptor gamma (RARg), RARG (gene 5916) (UniProt P13631). Put plainly: ATG_RARg_TRANS: Attagene TRANS-FACTORIAL HepG2 Assay for human Retinoic Acid Receptor gamma (RARg) (AID 2283009; active = hit-call score of the fitted dose curve at least 0.9, where 1 is the maximum). The method in brief:
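HepG2, RARg-GAL4 TRANS system, 24 h exposure; reporter mRNA by RT-PCR + CE fluorescence; increase over DMSO.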

The target in assay [15] is human RAR-related Orphan Receptor gamma (RORg), RORC (gene 6097) (UniProt P51449). Put plainly: ATG_RORg_TRANS: Attagene TRANS-FACTORIAL HepG2 Assay for human RAR-related Orphan Receptor gamma (RORg) (AID 2283011; active = hit-call score of the fitted dose curve at least 0.9, where 1 is the maximum). In a few lines: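 Transient MRTU transfection of HepG2 (TRANS format, exogenous NR-Gal4 chimera). 24 h dosing. Total RNA → oligo(dT) RT → PCR → 6-FAM labelling → HpaI cut → CE. Gain vs DMSO.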

The target in assay [16] is Retinoic acid receptor RXR-alpha (Homo sapiens) (UniProt P19793). Put plainly: ATG_RXRa_TRANS: Attagene TRANS-FACTORIAL HepG2 Assay for human Retinoid X Receptor alpha (RXRa) (AID 2283012; active = hit-call score of the fitted dose curve at least 0.9, where 1 is the maximum). The method in brief: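 Cells (HepG2) carried transiently transfected GAL4-responsive reporter units. Following a 24 h chemical incubation, reporter mRNA induction was read via RT-PCR fragment analysis; DMSO served as negative control and baseline.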

A short description of assay [17]: ATG_NRF2_ARE_CIS: Attagene CIS-FACTORIAL HepG2 Assay for human Nuclear Factor Erythroid 2 Related Factor 2 (NFR2) response to Antioxidant Response Elements (ARE) (AID 2282992).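 For AC50: reporter mRNA level measured by RT-PCR and capillary electrophoresis fluorescence.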 The note with it: HepG2 Attagene ARE/NRF2 reporter, transcription factor activity; actives raise or lower the signal. The method in brief:
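Transient MRTU transfection of HepG2; 24 h compound exposure; TriZol RNA, RT with oligo(dT), PCR, 6-FAM primer extension, HpaI cut, CE. Bidirectional fit vs DMSO.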

The target of assay [18] is human Peroxisome Proliferator-activated Receptor delta (PPARd), PPARD (gene 5467) (UniProt Q03181). Put plainly: ATG_PPARd_TRANS: Attagene TRANS-FACTORIAL HepG2 Assay for human Peroxisome Proliferator-activated Receptor delta (PPARd) (AID 2283002; active = hit-call score of the fitted dose curve at least 0.9, where 1 is the maximum). In a few lines: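 Transient HepG2 transfection (multiple GAL4-UAS RTUs, chimeric receptor-Gal4); 24 h dosing; total RNA → oligo(dT) RT → PCR → 6-FAM primer extension → HpaI cut → CE. Positive direction vs DMSO.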

As usually defined, the AC50 is the concentration giving half of the maximal activity seen.

Sequence of human Retinoic Acid Receptor gamma (RARg), RARG (gene 5916) (P13631 whole entry, looked up, the tested form may be a part): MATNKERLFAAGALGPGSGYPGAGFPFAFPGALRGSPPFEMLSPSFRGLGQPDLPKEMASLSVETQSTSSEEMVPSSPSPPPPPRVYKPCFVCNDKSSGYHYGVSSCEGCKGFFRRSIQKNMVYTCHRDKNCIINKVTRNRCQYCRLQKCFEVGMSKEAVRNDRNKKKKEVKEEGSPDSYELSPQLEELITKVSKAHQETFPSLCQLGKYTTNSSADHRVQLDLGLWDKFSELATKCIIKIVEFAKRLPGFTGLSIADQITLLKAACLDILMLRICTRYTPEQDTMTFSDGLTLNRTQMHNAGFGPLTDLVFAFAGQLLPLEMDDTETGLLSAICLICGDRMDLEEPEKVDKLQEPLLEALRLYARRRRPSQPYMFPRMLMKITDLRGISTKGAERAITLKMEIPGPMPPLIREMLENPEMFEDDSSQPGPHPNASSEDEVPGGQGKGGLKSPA
Sequence of human RAR-related Orphan Receptor gamma (RORg), RORC (gene 6097) (P51449 whole entry, looked up, the tested form may be a part): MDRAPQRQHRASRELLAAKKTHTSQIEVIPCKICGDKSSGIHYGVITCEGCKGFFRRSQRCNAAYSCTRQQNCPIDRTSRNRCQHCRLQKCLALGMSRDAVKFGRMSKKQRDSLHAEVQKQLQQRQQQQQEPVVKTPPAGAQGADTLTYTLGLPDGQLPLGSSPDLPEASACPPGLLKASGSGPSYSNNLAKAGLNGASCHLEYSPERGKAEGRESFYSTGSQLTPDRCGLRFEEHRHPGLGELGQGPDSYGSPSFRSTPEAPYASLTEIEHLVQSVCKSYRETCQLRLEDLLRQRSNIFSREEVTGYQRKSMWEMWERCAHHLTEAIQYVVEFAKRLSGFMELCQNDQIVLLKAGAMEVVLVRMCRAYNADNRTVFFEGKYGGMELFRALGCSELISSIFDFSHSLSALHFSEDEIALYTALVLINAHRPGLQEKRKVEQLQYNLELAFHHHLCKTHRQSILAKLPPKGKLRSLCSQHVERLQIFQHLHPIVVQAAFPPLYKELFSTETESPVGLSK
Sequence of Nuclear receptor subfamily 1 group I member 2 (Homo sapiens) (O75469 whole entry, looked up, the tested form may be a part): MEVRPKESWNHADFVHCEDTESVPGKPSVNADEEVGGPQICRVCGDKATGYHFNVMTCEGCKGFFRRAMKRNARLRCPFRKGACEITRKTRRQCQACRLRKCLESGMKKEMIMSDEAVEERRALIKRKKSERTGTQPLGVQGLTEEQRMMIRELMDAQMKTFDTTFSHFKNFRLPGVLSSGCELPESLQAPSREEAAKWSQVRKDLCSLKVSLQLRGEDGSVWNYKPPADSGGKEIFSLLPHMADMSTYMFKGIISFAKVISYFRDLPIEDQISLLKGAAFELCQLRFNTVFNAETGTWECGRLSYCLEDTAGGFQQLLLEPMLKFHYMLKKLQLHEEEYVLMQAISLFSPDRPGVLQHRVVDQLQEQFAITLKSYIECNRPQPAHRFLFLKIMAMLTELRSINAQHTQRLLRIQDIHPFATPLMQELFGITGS
Sequence of Cellular tumor antigen p53 (Homo sapiens) (P04637 whole entry, looked up): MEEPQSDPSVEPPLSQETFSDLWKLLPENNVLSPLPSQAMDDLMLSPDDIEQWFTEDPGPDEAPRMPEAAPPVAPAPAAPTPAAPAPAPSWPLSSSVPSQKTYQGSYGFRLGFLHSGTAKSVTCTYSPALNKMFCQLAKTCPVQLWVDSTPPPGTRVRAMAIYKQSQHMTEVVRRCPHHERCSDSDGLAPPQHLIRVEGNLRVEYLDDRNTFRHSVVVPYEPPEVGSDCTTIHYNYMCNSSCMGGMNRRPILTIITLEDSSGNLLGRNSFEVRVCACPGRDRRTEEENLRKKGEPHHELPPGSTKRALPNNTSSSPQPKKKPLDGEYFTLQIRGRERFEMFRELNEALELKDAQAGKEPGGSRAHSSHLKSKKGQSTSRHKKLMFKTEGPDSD
Sequence of Retinoic acid receptor RXR-alpha (Homo sapiens) (P19793 whole entry, looked up, the tested form may be a part): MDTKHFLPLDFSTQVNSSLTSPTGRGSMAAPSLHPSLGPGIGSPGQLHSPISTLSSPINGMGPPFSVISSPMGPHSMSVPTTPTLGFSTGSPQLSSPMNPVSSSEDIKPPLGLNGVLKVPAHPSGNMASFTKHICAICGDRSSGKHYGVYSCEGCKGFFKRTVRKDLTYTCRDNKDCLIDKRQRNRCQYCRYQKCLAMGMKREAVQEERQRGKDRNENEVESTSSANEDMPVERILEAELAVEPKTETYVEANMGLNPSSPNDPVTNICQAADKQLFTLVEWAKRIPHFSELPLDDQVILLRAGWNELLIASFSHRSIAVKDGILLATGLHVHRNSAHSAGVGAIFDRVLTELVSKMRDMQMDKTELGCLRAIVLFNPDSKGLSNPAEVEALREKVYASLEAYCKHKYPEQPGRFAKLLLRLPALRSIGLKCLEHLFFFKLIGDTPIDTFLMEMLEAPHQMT
Sequence of human Retinoic Acid Receptor beta (RARb), RARB (gene 5915) (P10826 whole entry, looked up, the tested form may be a part): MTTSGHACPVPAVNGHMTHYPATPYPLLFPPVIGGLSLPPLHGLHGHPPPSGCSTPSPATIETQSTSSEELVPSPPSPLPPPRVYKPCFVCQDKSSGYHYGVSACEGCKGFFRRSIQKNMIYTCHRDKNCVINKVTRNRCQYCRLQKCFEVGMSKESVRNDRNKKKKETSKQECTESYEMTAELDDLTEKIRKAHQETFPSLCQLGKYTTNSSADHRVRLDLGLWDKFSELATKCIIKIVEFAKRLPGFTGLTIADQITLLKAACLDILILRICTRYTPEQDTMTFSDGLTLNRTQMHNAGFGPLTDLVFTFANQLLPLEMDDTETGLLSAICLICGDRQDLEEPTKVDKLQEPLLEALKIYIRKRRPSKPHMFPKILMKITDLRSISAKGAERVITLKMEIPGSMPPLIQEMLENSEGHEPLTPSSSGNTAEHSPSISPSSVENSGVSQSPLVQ
Sequence of Peroxisome proliferator-activated receptor gamma (Homo sapiens) (P37231 whole entry, looked up, the tested form may be a part): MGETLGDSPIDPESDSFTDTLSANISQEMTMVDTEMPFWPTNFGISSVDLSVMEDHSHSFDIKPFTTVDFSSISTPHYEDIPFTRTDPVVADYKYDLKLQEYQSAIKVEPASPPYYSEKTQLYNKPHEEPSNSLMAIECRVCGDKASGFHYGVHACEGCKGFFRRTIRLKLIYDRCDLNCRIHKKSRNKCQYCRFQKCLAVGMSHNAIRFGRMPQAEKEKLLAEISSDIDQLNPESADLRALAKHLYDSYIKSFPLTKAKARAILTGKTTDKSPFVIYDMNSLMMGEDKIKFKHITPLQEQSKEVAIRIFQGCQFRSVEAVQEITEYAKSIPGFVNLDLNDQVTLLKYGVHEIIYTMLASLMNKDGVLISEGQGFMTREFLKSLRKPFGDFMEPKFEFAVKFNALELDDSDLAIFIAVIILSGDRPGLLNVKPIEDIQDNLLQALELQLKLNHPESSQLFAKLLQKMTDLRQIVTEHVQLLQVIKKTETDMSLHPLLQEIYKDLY
Sequence of Retinoic acid receptor alpha (Homo sapiens) (P10276 whole entry, looked up, the tested form may be a part): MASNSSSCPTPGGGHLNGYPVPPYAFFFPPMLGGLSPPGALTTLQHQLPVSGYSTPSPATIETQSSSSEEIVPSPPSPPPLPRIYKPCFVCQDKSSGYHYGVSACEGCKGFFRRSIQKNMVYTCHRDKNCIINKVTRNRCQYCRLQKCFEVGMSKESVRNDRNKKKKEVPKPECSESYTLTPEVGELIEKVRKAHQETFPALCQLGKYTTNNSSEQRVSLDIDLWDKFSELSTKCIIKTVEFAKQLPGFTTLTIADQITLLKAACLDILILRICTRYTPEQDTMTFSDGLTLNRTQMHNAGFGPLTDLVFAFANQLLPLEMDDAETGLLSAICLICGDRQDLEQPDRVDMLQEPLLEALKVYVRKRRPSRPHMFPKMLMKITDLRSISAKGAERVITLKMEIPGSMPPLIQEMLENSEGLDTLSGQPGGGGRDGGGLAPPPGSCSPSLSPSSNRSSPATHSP
Sequence of human Peroxisome Proliferator-activated Receptor delta (PPARd), PPARD (gene 5467) (Q03181 whole entry, looked up, the tested form may be a part): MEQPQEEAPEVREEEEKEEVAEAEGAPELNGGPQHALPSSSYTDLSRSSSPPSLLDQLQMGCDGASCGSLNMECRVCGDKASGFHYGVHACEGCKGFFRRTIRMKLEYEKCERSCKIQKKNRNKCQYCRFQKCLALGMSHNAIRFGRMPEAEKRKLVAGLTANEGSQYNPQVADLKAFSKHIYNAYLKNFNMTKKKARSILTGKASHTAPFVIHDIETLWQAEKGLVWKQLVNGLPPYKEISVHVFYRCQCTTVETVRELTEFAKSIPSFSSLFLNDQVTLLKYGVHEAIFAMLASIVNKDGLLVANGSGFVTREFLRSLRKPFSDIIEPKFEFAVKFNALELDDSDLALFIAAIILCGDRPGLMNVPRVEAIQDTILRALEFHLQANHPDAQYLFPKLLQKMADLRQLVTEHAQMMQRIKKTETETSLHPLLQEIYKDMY
Sequence of human Peroxisome Proliferator-activated Receptor alpha (PPARa), PPARA (gene 5465) (Q07869 whole entry, looked up, the tested form may be a part): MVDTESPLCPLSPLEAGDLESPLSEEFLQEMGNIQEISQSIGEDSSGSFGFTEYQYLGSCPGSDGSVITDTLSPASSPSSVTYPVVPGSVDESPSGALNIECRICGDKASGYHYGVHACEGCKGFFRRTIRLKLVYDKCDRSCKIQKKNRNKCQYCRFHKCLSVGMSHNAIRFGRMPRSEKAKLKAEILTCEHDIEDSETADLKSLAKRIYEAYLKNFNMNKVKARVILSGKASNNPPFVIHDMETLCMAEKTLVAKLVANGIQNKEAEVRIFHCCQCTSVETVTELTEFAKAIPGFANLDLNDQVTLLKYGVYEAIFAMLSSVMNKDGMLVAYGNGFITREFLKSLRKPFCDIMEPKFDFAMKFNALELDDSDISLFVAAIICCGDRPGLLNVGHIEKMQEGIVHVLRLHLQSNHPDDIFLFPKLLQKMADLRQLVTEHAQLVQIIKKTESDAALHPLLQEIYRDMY

On to `COCC(=O)N(c1c(C)cccc1C)[C@H](C)C(=O)OC`, for which the call in assay [1], in assay [2], in assay [3], in assay [4], in assay [5] and in [6] was inactive. Further, the molecule was classed as inactive in [7], in [8], in assay [9], in assay [10], in assay [11] and in assay [12]. Besides, the call in assay [14], in assay [15] and in assay [16] was inactive. For the same molecule, the AC50 in assay [13] is 20.2 µM (active).
As for `CC(C)N(C(=O)CCl)c1ccccc1`, the AC50 was 2.75 µM (active) in assay [17]; 52.8 µM (active) in [1]; 20 µM (active) in assay [4]; 20 µM (active) in [5]; 20 µM (active) in assay [6]; 25.8 µM (active) in [8]. For the same molecule, the AC50 in assay [11] is 20 µM (active); in [12], 3.21 µM (active). For the same molecule, in assay [3], the result was inactive.
Turning to `C[N+](C)(C)Cc1ccccc1`, the result in [17], in assay [1], in [12], in [13] and in assay [16] was inactive.
With `CN(C1CCCCC1)C1CCCCC1`, in assay [17], the AC50 was 61.1 µM (active). Moreover, the result in [1], in assay [9], in assay [10], in assay [12], in assay [13] and in assay [14] was inactive.
With `CC(C)(C#N)N=NC(C)(C)C#N`, the outcome in [17], in assay [1], in assay [2] and in assay [13] was inactive.
Turning to `CCCCCCCCCCCCCl`, the molecule was classed as inactive in assay [1], in [2], in assay [10], in assay [12], in [13] and in [15].
Turning to `CC1CC(=O)O1` (configuration not stated), the molecule was called inactive in assay [1], in assay [18], in assay [12], in assay [13] and in assay [15].
On to `O=C(O)COc1cc(Cl)c(Cl)cc1Cl`, for which the result in assay [17], in [1], in assay [3], in assay [4], in [5] and in assay [6] was inactive. Besides, the call in [18], in [8], in [11] and in assay [13] was inactive. Further, the AC50 in [12] was 32.6 µM (active).
For `O=c1nc(O)n(Cl)c(=O)n1Cl`, the call in assay [17], in assay [1], in assay [7], in assay [12], in [13] and in assay [15] was inactive. Besides, the molecule was called inactive in assay [16].
For `Cc1cc(C(F)(C(F)(F)F)C(F)(F)F)ccc1NC(=O)c1cccc(I)c1C(=O)NC(C)(C)CS(C)(=O)=O`, the molecule was called inactive in assay [1], in assay [2], in assay [9], in [10], in assay [14] and in assay [16]. The AC50 in [13] was 1.13 µM (active).
